Assay outcomes (PubChem BioAssay)
PRMT1 FP inh – inhibitors of human PRMT1; Q99873; recombinant PRMT1, activity-based probe fluorescence polarization; inhibition, % at 2.79 µM; hit rate 1.3% among 370,000;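 active means inhibition above about 21% made by adding two undisclosed values, limit read from the data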
Rtt109 Vps75 – C. albicans Rtt109 histone acetyltransferase inhibition; Q5AAJ8; purified Rtt109/Vps75, ThioGlo CoA-SH fluorescence, 4 h; inhibition, % at 34.9 µM; hit rate 0.16% among 330,000; AID 540336;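 active means inhibition of at least 50% in every replicate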
ABHD5-PLIN5 inh – inhibitors of human ABHD5-perilipin-5 interaction; Q00G26+Q8WTS1; Split G. princeps luciferase complementation, luminescence, 4 h; hit rate 0.78% among 360,000; inhibition, % at 4 µM;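 active means inhibition above the mean inhibition across every tested compound plus 3 SD, cut at about 22% in these data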;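 further: 0% = DMSO only wells and the 100% control is not disclosed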
Target sequence (Q00G26 whole entry, looked up): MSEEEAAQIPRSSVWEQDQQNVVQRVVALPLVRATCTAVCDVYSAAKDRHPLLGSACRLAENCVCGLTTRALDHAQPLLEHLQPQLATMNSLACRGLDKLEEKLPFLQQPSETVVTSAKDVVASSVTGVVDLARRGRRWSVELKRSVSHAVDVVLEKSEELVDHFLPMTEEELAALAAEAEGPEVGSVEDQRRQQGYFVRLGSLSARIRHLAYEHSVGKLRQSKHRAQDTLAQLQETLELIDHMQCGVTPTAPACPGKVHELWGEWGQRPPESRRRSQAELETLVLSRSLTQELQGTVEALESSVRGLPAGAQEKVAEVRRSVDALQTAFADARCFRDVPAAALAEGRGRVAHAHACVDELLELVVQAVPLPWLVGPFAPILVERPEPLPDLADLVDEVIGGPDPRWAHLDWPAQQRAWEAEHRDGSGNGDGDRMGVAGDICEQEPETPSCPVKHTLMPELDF
Target sequence (Q8WTS1 whole entry, looked up): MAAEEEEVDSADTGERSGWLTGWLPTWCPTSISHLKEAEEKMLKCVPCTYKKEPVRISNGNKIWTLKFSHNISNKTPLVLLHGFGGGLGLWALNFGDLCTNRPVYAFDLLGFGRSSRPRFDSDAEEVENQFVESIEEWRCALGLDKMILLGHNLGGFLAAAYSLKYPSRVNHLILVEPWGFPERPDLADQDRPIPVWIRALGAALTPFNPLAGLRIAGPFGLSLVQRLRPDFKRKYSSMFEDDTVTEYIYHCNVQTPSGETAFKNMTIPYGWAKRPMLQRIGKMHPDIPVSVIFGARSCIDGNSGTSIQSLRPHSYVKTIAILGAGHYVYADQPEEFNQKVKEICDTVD
LANA-H2A inh – blocks KSHV LANA binding to histone H2A/H2B. AID 2629. hit rate 0.6% among 320,000. inhibition, % (no concentration beside the values). cell-free LANA-H2A/H2B peptide, fluorescence polarization; in the data active means inhibition mostly above about 10%, no sharp cut-off; inactive means mostly below about 6.7%
rCAG RNA binder – r(CAG) repeat RNA binding; TO-PRO-1 dye displacement fluorescence; inhibition, % at 3 µM; hit rate 1.3% among 370,000;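 active means inhibition above the plate cutoff, the mean of all test compounds on that plate plus 3 SD, cut at about 35% in these data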;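 further: 0% = DMSO alone and 100% = 100 µM mitoxantrone as full dye displacement; higher means more dye released from RNA so lower well fluorescence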
ALR inh – inhibitors of human sulfhydryl oxidase ALR; P55789; hit rate 3.8% among 290,000; purified ALR, DTT oxidation, H2O2 HRP-luminol luminescence; inhibition, % (no concentration beside the values);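 active means mean replicate inhibition above about 79%, with every replicate also reaching it, limit read from the data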
An asterisk follows results filed as active; nt = no result shown; + = active, no number. An excerpt weighted towards active compounds, which were near 5.9% of everything screened.

SMILES	PRMT1 FP inh	Rtt109 Vps75	ABHD5-PLIN5 inh	LANA-H2A inh	rCAG RNA binder	ALR inh
CC(C)(C)c1cc(C(c2cccnc2)N2CCN(CCO)CC2)cc(C(C)(C)C)c1O (stereo not given)	22.4*	91.9*	21.2	-2.0	-9.2	36.6
CC(C)C[C@@H]1COc2cccc(N3CCSCC3)c2S(=O)(=O)N1C	-1.5	nt	nt	nt	0.7	nt
COc1ccc([C@H]2/C=C\CN(Cc3ccc(N(C)C)cc3)[C@@H](C)C(=O)N2Cc2ccc(F)cc2)cc1	1.0	-1.5	-10.8	1.0	-4.9	98.2*
CCC(=O)c1ccc2c(c1)N(CCCN(C)C)c1ccccc1S2	5.2	6.9	-3.5	-5.2	4.9	98.2*
C=CCn1c(Cc2cccc3ccccc23)n[nH]c1=S	1.2	2.9	9.3	-6.6	2.8	91.7*
COC(=O)[C@H](Cc1ccccc1)N[C@H](c1ccc(OC)cc1)[C@@H](O)Cc1ccccc1	0.0	nt	nt	nt	-1.0	nt
Cc1ccc(S(=O)(=O)n2ccc3c(OCCOCCSCC(NC(=O)OC(C)(C)C)C(=O)O)cccc32)cc1 (stereo not given)	2.7	-6.9	3.3	-0.6	47.7*	7.3
COc1ccc(CN2CCC(C(=O)c3ccc(Cl)cc3)CC2)cc1	-3.9	-1.6	-0.5	-0.6	-6.6	nt
O=C1OC(/C=C/c2ccccc2)=NC/1=C\c1cccnc1	1.2	-1.7	2.9	-1.0	1.6	46.7
Cc1c(C(=O)O)c2cc(O)ccc2n1-c1ccccc1	-0.2	11.2	-4.9	2.2	0.1	80.3*
Cc1cc2[nH]c(=O)c(=O)[nH]c2cc1S(=O)(=O)N1CCN(c2ccccc2)CC1	5.1	-3.1	1.4	0.0	7.8	97.0*
CCCCN(C(=O)CSc1nnc(-c2ccccc2OC)n1C)c1c(N)n(Cc2ccccc2)c(=O)[nH]c1=O	-0.7	nt	4.8	+	-5.4	-22.3
C[C@H]1CCCN1c1ccc2c(c1)O[C@@H]1CCN(C1)S2(=O)=O	4.6	nt	nt	nt	2.0	nt
CCCNC(=O)C1(C)CCN1C(=O)Cc1ccc(C(C)(C)C)cc1 (stereo not given)	0.6	nt	0.1	nt	-3.4	nt
COc1ccc(-c2nc(CS(=O)CC(=O)N3CCN(C)CC3)c(C)o2)cc1 (stereo not given)	2.3	-5.6	-6.2	2.8	-1.4	99.1*
CCOC(=O)C1=C(O)/C(=C/c2cc(OC)c(O)c(OC)c2)SC1=Nc1ccc(OC)cc1	-3.6	-2.4	-6.1	nt	14.8	nt
COc1ccccc1N1CCN(C(c2cccs2)C(C)NC(=O)C(=O)N2CCOCC2)CC1 (stereo not given)	0.1	7.0	-5.5	-3.5	-5.0	88.7*
CCOc1ccc(Nc2nc(NCC3CCCO3)c3ccccc3n2)cc1 (stereo not given)	-10.0	-2.1	3.1	-0.6	4.8	22.4
COc1cccc(-c2nc(CS(=O)(=O)CC(=O)N3CCN(C)CC3)c(C)o2)c1	-2.1	9.0	-11.4	-0.9	1.9	97.0*
Cc1cc(S(=O)(=O)Nc2cccc(Cl)c2)c(C)s1	4.1	3.2	-3.0	-0.9	4.1	-0.8
COc1ccc(NC(=O)CCc2ccccc2)cc1NC(=O)c1ccco1	5.5	4.1	-4.2	28.2*	1.0	-16.6
CCOC(=O)[C@]12CCC=C1N(Cc1ccc3c(c1)OCO3)C(=O)[C@H](CC(=O)NCCC(C)C)C2	-2.0	nt	-5.0	nt	-1.5	nt
C[C@@H]1CN([C@@H](C)CO)C(=O)CCCn2nncc2CO[C@@H]1CN(C)C(=O)Nc1ccc(N2CCN(C)CC2)cc1	2.3	nt	2.3	nt	0.6	nt
COC(=O)C1C(C(C)C)N(c2ccccc2)OC1(C)O (stereo not given)	8.2	-0.4	-16.6	-0.8	-2.4	86.0*
COc1ccc(Nc2c(-c3ccc(OC)cc3)nc3cnccn23)cc1	3.4	-3.9	0.4	-1.6	-2.7	98.5*
SMILES	PRMT1 FP inh	Rtt109 Vps75	ABHD5-PLIN5 inh	LANA-H2A inh	rCAG RNA binder	ALR inh
Oc1ccccc1-c1n[nH]c(=S)n1Cc1ccccc1	3.4	5.2	-7.7	2.7	5.2	24.4
OC[C@H]1CC[C@@H]2O[C@H](CCc3ccc(-c4ccc(F)cc4)cc3)[C@H](n3cc(C4CC4)nn3)C[C@@H]2O1	-5.1	nt	nt	nt	7.5	nt
O=C(CCCn1c(=O)[nH]c2ccsc2c1=O)N1CCCCC1	-1.4	11.4	-3.6	-0.7	-1.9	2.8
CC(C)(C)C(=O)Nc1ccccc1N1CCN(c2ccc(F)cc2)CC1	-1.1	5.7	13.2	0.2	-4.1	-12.6
COc1cc2c(cc1OC)[C@H](C)N(C(=O)CSc1nc(O)c(C(C)C)c(=O)[nH]1)CC2	-2.6	18.2	1.4	4.4	2.6	nt
CC(C)(C)c1ccc(Cn2c(=N)n(CC(O)c3ccco3)c3ccccc32)cc1 (stereo not given)	nt	3.0	11.4	18.0*	nt	nt
O=C(O)c1ccc(N2C(=O)CC(N3CCN(c4ccc(Cl)cc4)CC3)C2=O)cc1 (stereo not given)	1.1	-1.9	2.7	0.2	1.2	22.9
CCCC(C)NC(=O)c1ccc2[nH]c3c(c2c1)CC(C)CC3 (stereo not given)	1.7	-8.2	-0.4	0.0	-2.8	12.2
Brc1ccc(-c2ncc3ccccn23)cc1	-1.5	-16.4	-0.2	-2.3	-0.9	88.6*
COc1ccc(OCC(=O)NCc2cccnc2)cc1	3.1	0.2	10.4	-3.5	1.8	-5.6
Cc1nc(Sc2nnnn2C)c2c3c(sc2n1)CCC3	-1.7	4.4	1.5	1.5	-1.6	94.2*
CC(=O)Nc1ccc(S(=O)(=O)N(C)CC(=O)OC2CCCCC2=O)cc1 (stereo not given)	-1.6	1.9	-2.1	58.9*	0.9	3.5
CCOc1ccccc1NC(=O)C1C2C=CC(O2)C1C(=O)O (stereo not given)	23.0*	4.0	4.1	-6.2	2.8	-7.3
Cc1[nH]c2ccccc2c1C(C[N+](=O)[O-])c1cccs1 (stereo not given)	-0.5	-5.7	-3.0	5.8	2.5	59.0
Cc1nc(-c2ccc(O)c(O)c2)cs1	11.4	18.8	-0.4	1.2	2.3	99.5*
CSC1=NSC2=NC(=O)/C(=C/c3coc4ccccc4c3=O)C(=N)N12	16.6	13.7	-3.9	0.3	-44.9	98.3*
CCCC(c1nnnn1Cc1ccco1)N1CCN(c2cc(Cl)ccc2C)CC1 (stereo not given)	-0.3	-5.7	-3.7	-2.7	-0.1	-11.0
CCn1c2ccccc2c2cc(NC(C)=O)ccc21	2.4	1.0	-1.3	1.3	0.4	0.8
CCC/C=C/c1ccc(CN2C(C(C)C)C(=O)N(Cc3cn(Cc4ccco4)nn3)CCS2(=O)=O)cc1 (stereo not given)	4.9	nt	-3.2	nt	21.2	nt
O=C(COC(=O)c1cncc(Br)c1)NC12CC3CC(CC(C3)C1)C2	-0.7	nt	0.9	19.5*	2.1	-9.8
Cc1cccc(NC(=S)NNC(=O)c2ccc(O)cc2O)c1C	3.8	-8.5	-2.5	-2.3	-1.7	98.8*
CCCCn1c2ccccc2c2nnc(SCC(=O)NC3=NN=C(c4ccccc4)CS3)nc21	44.7*	nt	nt	-0.8	22.0	39.4
Nc1[nH]c(C(=O)c2ccccc2)c(-c2ccc(Br)cc2)c1C(=O)N1CCN(CCO)CC1	-1.3	nt	nt	nt	nt	nt
CCN(CC)c1ccc(Nc2nc(-c3cccnc3)cs2)cc1	6.3	-8.8	1.5	-0.6	1.5	50.5
COc1ccc(/C(C)=N/N2C(=O)c3ccccc3NC2c2ccc(O)c(OC)c2)cc1 (stereo not given)	-7.5	4.5	8.6	-3.3	4.5	98.7*
COc1ccc(-n2c(SCC(N)=O)nc3sc4c(c3c2=O)CCN(C)C4)cc1	6.7	-11.9	5.5	2.1	8.3	-5.6
CCC(Sc1nc(C)cc(=O)[nH]1)C(=O)Nc1sc2c(c1C#N)CCCC2 (stereo not given)	4.9	-2.7	1.6	-0.2	54.9*	9.9
